Assay results: the supplement of paper PMC11732987, “Enantioselective OTUD7B fragment discovery through chemoproteomics screening and high-throughput optimisation” (Communications Chemistry, 2025)

Columns and labels:
Experiment in all cases: log2 ratio of Biotin-Ahx-Ub-VS probe labelling (fragment/DMSO); higher = less target engagement (more negative = stronger competition), active = hit call of the paper (q ≤ 0.05, log2 ratio ≤ -1)
Conditions in all cases: compound concentration: 200 uM; treatment time: 3 h
USP34 = USP34 (UniProt Q70CQ2)
USP34, sequence (Q70CQ2 whole entry, the tested form may be a part): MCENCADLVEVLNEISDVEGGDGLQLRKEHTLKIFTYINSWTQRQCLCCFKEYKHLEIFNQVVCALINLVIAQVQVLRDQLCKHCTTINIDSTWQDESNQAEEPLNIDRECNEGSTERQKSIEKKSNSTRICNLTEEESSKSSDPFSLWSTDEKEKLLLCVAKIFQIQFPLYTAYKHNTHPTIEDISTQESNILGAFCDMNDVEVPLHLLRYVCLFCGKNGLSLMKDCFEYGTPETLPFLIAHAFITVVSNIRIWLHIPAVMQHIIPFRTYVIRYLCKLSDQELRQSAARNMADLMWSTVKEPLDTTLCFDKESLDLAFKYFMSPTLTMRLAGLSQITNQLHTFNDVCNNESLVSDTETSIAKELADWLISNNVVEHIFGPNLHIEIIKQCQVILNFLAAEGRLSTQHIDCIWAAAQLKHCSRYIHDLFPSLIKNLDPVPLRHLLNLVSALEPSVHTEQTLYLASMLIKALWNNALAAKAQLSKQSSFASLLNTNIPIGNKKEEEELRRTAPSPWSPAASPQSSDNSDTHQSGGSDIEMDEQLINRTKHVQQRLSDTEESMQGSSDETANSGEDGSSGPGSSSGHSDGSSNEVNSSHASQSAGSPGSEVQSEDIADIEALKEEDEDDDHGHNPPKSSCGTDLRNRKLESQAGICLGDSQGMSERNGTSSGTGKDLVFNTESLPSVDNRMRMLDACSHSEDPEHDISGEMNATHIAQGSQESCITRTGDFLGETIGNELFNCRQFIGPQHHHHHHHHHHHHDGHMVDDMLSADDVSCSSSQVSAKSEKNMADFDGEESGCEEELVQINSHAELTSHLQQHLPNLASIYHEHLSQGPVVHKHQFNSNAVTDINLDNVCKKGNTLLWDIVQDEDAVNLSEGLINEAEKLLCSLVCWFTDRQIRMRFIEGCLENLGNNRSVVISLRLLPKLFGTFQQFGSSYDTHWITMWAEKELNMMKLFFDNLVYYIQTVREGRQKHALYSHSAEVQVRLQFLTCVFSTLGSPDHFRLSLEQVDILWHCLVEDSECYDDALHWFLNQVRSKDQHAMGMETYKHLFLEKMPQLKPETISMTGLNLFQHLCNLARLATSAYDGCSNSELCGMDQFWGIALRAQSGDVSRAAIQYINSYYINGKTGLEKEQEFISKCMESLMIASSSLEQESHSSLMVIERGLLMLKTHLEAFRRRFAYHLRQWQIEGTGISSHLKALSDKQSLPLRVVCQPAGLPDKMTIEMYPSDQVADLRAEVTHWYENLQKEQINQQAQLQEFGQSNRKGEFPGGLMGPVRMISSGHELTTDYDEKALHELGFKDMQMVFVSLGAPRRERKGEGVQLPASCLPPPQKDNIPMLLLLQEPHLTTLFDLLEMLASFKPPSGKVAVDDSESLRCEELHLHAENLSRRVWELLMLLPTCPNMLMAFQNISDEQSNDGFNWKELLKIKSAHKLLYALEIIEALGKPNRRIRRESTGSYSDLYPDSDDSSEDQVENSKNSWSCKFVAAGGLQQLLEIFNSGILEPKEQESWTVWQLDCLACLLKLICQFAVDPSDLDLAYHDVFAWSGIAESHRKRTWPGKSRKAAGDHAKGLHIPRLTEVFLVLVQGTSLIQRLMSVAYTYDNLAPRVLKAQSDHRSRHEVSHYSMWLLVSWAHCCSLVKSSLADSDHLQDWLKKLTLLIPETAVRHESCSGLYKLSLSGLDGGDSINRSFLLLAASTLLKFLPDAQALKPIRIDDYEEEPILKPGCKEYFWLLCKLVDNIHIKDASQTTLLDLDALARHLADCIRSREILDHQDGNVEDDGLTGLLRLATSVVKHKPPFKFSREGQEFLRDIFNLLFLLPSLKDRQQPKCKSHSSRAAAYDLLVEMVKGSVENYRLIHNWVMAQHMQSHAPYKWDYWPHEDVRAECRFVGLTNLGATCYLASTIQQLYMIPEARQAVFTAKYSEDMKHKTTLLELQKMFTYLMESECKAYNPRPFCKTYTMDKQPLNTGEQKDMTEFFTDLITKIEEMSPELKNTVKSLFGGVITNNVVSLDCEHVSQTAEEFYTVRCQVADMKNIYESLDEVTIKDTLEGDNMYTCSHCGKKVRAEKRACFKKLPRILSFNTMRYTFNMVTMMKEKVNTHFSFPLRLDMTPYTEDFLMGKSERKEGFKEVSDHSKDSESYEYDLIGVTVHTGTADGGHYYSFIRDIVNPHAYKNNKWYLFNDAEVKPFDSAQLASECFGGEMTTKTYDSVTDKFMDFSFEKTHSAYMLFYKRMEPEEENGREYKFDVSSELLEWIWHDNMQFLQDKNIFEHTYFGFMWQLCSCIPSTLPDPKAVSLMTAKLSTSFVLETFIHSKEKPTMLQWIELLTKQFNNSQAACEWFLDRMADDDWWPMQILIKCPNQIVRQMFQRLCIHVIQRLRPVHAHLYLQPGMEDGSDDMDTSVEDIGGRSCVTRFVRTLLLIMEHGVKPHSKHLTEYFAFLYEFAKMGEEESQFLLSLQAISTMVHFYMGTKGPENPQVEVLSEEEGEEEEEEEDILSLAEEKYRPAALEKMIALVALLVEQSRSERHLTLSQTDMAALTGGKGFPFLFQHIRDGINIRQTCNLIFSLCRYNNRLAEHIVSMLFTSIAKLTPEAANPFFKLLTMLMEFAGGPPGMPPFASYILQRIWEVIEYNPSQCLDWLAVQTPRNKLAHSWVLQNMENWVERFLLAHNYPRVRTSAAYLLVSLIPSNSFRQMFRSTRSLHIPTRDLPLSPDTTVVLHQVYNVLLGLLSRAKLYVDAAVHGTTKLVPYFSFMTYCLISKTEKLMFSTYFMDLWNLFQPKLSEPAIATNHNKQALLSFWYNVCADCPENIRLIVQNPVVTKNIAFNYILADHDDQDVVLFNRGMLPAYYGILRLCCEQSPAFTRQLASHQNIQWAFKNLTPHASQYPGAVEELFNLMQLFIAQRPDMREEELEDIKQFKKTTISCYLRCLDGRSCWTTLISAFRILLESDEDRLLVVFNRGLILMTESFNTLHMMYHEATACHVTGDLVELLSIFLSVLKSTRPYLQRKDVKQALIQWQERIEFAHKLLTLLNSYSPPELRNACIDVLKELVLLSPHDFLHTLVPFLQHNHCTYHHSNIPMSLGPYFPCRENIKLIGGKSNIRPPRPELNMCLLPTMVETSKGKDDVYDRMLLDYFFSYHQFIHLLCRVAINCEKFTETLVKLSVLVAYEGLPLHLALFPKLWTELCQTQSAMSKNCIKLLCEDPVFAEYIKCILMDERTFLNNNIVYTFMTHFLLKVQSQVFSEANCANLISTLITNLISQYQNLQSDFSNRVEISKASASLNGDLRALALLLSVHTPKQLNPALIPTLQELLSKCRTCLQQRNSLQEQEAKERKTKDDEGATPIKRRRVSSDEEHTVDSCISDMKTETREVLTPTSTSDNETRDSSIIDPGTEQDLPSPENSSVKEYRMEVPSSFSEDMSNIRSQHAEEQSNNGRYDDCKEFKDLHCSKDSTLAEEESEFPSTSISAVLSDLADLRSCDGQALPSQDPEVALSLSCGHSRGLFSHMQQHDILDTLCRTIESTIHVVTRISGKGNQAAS
In short: (§1)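 HEK293T lysate in Tris/CHAPS/IGEPAL buffer with protease inhibitors (495 µg per sample) was given fragment at 200 µM or vehicle for 3 h, in triplicate. It then received Biotin-Ahx-Ub-VS at 0.5 µM final for 1 h. Labelled DUBs were NeutrAvidin-enriched, digested with LysC and trypsin, and run by diaPASEF LC-MS/MS. Values are average log2 fragment/vehicle ratios by unpaired t-test on global-median-normalised Spectronaut quantities of proteins with ≥2 unique peptides.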

USP36 = biological target: T1, USP36 (UniProt Q9P275)
T1 sequence (whole entry): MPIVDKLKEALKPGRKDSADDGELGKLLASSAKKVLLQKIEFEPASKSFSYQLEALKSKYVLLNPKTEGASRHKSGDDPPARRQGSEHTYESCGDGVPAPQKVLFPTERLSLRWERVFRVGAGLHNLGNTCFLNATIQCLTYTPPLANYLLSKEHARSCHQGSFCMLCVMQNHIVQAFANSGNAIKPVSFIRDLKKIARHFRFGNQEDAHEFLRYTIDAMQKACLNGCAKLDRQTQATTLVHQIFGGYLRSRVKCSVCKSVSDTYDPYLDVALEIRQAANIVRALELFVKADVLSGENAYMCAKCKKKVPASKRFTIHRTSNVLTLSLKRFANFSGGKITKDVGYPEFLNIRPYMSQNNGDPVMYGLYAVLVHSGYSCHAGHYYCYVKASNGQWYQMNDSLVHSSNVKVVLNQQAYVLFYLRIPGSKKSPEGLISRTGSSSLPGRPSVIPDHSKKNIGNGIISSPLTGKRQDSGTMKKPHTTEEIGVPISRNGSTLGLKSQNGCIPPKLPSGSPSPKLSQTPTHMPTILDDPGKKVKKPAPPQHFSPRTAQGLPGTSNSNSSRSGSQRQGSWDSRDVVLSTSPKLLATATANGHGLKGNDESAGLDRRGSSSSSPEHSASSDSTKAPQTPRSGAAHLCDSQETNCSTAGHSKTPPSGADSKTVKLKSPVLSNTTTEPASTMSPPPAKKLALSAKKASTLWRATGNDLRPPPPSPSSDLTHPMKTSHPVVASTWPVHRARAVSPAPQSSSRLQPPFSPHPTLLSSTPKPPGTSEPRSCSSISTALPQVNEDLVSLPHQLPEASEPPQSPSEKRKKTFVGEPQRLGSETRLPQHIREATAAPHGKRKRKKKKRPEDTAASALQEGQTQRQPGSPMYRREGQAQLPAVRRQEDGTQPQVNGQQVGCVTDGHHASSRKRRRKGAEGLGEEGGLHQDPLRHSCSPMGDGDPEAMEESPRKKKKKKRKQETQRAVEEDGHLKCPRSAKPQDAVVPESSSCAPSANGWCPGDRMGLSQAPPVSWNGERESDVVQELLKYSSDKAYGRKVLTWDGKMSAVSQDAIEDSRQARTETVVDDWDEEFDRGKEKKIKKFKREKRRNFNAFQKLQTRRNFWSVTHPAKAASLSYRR
In short: as §1

USP38 = biological target: T2, USP38 (UniProt Q8NB14)
T2 sequence (whole entry): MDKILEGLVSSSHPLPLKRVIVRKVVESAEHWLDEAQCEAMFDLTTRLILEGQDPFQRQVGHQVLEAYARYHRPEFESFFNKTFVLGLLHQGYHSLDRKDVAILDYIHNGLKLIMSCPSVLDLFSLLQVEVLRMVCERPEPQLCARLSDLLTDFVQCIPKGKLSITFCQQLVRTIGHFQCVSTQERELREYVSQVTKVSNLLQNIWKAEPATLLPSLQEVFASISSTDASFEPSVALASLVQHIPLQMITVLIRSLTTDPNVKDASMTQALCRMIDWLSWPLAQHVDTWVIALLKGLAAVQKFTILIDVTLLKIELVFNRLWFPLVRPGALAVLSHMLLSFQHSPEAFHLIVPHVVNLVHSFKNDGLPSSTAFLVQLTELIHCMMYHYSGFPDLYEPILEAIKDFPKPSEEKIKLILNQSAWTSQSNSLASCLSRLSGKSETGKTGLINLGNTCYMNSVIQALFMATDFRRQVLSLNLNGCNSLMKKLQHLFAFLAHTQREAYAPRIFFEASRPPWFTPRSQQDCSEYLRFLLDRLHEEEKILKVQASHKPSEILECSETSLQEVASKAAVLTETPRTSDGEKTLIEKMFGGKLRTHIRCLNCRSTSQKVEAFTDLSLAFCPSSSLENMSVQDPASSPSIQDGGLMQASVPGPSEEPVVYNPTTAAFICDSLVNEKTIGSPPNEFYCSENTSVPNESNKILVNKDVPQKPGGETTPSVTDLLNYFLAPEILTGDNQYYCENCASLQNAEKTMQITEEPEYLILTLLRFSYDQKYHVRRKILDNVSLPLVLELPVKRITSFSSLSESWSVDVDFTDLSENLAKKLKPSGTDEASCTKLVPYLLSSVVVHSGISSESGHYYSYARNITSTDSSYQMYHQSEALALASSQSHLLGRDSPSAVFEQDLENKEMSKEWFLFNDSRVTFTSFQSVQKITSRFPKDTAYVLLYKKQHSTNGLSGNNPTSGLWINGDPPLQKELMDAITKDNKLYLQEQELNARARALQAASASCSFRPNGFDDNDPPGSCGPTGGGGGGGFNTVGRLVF
In short: as §1

USP39 = biological target: T3, USP39 (UniProt Q53GS9)
T3 sequence (whole entry): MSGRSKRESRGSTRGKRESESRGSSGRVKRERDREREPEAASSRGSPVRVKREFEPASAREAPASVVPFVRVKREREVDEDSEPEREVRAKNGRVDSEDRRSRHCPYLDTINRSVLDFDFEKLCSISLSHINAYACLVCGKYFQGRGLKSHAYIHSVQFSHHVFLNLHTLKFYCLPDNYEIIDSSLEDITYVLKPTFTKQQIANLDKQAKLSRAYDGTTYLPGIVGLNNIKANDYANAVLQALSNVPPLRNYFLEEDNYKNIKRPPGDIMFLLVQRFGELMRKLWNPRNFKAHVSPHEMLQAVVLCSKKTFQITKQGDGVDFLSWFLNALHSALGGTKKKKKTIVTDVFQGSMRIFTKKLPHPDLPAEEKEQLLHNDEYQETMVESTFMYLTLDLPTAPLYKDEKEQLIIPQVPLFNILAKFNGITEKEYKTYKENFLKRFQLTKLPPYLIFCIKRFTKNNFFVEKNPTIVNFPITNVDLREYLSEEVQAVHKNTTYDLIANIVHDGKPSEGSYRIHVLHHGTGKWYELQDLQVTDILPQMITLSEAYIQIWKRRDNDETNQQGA
In short: as §1

USP4 = biological target: T4, USP4 (UniProt Q13107)
T4 sequence (whole entry): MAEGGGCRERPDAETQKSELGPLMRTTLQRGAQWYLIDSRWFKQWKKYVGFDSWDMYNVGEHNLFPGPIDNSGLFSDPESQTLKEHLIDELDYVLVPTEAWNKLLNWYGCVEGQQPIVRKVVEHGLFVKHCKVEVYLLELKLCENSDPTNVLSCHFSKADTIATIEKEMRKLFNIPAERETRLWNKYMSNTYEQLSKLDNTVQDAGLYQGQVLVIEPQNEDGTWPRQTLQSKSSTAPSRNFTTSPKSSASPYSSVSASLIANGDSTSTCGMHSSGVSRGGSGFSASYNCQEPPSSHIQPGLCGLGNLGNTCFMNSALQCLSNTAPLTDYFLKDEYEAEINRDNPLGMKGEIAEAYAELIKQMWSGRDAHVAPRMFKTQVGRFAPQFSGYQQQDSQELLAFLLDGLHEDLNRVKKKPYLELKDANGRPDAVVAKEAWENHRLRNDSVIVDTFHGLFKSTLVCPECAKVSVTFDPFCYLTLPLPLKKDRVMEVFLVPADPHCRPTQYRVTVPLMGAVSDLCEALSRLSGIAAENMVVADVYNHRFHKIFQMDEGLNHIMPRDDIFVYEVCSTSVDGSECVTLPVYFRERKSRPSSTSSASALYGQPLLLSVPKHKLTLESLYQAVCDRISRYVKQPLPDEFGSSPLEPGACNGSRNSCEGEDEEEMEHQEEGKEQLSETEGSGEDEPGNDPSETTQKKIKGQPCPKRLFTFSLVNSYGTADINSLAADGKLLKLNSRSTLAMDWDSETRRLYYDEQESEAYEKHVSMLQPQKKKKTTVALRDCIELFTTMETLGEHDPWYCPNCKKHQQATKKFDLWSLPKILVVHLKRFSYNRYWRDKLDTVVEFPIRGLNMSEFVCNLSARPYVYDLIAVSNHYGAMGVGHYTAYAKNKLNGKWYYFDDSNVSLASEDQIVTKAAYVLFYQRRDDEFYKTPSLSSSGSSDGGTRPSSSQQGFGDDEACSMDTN
In short: as §1

Measured: log2 ratio of Biotin-Ahx-Ub-VS probe labelling

CNC(=O)C1(NC(=O)CCl)CCCCC1
inactive: USP34 0.0737 | USP36 0.00681 | USP38 0.142 | USP39 0.392 | USP4 0.249
